In the supplement of paper PMC11732987, “Enantioselective OTUD7B fragment discovery through chemoproteomics screening and high-throughput optimisation” (Communications Chemistry, 2025):

Legend:
Assay in all cases: log2 ratio of Biotin-Ahx-Ub-VS probe labelling (fragment/DMSO); higher = less target engagement (more negative = stronger competition), active = hit call of the paper (q ≤ 0.05, log2 ratio ≤ -1)
Conditions in all cases: compound concentration: 200 uM; treatment time: 3 h
[1] = molecular target: USP34 (UniProt Q70CQ2)
Procedure, shortened: (§1)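 Triplicate samples of HEK293T lysate, 495 µg each, received fragment at 200 µM or vehicle for 3 h, followed by Biotin-Ahx-Ub-VS (0.5 µM final) for 1 h. After NeutrAvidin enrichment of labelled DUBs and LysC/trypsin digestion, peptides were run by diaPASEF LC-MS/MS. The values are average log2 fragment/vehicle ratios from global-median-normalised Spectronaut label-free quantities, tested by unpaired t-test on proteins having ≥2 unique peptides.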

[2] = molecular target: T1, USP36 (UniProt Q9P275)
T1 sequence (whole entry): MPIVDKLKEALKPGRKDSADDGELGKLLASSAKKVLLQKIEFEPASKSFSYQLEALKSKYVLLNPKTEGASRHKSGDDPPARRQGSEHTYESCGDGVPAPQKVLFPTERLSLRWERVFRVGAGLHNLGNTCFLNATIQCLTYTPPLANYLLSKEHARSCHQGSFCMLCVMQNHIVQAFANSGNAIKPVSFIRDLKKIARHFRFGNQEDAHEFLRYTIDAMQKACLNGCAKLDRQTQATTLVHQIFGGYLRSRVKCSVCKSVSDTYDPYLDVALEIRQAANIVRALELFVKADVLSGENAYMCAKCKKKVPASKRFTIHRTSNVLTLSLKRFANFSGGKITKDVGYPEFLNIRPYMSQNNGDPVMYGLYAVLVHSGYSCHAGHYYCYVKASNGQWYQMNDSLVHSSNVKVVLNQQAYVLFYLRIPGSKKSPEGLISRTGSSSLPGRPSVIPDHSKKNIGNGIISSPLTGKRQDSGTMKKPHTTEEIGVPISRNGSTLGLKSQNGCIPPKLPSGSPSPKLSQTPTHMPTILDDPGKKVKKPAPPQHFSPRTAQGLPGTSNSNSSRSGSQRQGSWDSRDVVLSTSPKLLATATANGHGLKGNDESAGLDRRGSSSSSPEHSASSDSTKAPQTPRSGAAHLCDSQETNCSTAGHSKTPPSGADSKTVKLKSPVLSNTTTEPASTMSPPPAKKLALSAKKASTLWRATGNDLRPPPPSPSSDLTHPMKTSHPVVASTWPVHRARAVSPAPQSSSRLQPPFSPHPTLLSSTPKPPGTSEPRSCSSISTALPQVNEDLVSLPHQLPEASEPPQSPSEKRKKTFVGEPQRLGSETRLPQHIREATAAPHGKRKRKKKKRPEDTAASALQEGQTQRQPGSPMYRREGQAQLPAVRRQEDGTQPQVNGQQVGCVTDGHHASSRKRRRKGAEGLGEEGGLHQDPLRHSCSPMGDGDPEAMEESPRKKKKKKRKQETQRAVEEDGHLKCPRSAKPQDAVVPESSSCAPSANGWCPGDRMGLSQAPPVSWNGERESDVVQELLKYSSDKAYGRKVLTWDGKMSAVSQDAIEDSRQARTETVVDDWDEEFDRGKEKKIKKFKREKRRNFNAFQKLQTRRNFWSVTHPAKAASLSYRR
Procedure, shortened: as §1

[3] = molecular target: T2, USP38 (UniProt Q8NB14)
T2 sequence (whole entry): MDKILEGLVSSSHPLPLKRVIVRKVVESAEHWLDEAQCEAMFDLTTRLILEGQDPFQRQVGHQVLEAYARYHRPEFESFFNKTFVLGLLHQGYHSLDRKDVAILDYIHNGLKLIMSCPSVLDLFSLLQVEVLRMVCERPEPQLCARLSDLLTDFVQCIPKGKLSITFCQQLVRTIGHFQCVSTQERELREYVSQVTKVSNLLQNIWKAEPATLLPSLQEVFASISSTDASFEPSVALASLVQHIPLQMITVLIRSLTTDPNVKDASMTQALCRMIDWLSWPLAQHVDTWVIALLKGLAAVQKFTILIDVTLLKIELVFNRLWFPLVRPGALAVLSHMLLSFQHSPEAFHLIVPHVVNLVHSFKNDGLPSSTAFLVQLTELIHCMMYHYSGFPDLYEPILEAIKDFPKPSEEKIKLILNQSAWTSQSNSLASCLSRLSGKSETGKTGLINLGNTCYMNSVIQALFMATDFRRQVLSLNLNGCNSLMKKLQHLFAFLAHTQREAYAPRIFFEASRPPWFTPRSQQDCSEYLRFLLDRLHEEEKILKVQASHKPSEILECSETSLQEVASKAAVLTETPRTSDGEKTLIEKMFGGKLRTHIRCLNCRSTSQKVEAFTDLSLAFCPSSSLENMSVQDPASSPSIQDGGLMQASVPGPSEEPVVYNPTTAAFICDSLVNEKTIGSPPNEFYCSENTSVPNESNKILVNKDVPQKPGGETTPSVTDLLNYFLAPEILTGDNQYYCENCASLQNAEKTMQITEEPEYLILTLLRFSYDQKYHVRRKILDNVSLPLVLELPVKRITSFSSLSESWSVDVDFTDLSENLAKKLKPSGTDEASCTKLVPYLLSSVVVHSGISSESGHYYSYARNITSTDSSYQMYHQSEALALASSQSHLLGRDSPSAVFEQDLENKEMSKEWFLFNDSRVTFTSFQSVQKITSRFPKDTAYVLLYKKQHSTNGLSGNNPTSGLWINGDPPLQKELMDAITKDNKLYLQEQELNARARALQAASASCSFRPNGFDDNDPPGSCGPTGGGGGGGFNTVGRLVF
Procedure, shortened: as §1

[4] = molecular target: T3, USP39 (UniProt Q53GS9)
T3 sequence (whole entry): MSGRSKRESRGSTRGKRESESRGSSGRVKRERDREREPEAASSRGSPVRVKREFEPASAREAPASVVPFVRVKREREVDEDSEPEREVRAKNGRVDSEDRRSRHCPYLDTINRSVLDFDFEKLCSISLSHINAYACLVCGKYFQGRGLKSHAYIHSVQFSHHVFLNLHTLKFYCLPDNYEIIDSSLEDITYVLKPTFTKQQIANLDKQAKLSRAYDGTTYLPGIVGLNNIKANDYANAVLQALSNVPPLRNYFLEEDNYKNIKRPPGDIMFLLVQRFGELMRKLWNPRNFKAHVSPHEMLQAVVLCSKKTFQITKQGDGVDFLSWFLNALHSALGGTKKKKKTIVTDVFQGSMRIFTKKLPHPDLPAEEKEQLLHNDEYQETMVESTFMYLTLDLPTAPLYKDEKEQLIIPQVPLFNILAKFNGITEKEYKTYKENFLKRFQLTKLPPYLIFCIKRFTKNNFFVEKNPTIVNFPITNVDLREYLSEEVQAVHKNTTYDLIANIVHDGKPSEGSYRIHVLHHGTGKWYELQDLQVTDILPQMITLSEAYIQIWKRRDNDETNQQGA
Procedure, shortened: as §1

[5] = molecular target: T4, USP4 (UniProt Q13107)
T4 sequence (whole entry): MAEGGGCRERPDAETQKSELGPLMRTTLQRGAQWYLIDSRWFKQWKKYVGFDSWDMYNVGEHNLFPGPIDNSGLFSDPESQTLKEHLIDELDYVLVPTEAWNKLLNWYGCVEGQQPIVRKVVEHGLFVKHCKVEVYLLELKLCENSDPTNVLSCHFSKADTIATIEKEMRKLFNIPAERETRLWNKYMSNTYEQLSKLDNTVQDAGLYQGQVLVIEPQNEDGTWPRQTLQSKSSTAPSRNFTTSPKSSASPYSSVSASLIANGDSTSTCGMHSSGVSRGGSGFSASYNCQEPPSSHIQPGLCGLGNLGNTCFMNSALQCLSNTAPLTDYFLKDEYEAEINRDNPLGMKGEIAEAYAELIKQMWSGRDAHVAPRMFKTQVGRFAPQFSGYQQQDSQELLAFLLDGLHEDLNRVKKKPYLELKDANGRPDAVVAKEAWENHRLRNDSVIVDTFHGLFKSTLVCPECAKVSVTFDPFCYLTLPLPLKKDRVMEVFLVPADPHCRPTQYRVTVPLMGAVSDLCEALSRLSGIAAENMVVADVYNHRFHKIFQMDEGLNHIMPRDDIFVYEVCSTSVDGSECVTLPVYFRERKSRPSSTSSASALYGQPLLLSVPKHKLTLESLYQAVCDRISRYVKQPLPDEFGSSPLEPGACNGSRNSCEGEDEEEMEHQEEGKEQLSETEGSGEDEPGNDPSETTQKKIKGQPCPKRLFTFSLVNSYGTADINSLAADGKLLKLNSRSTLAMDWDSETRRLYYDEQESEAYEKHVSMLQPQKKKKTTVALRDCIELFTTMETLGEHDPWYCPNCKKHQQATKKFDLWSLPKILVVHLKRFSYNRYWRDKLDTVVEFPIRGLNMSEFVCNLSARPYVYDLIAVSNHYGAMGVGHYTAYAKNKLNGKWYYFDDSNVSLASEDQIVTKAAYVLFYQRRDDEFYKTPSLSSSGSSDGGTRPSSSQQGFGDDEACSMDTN
Procedure, shortened: as §1

Measured: log2 ratio of Biotin-Ahx-Ub-VS probe labelling

Chain of USP34 (Q70CQ2 whole entry, the tested form may be a part): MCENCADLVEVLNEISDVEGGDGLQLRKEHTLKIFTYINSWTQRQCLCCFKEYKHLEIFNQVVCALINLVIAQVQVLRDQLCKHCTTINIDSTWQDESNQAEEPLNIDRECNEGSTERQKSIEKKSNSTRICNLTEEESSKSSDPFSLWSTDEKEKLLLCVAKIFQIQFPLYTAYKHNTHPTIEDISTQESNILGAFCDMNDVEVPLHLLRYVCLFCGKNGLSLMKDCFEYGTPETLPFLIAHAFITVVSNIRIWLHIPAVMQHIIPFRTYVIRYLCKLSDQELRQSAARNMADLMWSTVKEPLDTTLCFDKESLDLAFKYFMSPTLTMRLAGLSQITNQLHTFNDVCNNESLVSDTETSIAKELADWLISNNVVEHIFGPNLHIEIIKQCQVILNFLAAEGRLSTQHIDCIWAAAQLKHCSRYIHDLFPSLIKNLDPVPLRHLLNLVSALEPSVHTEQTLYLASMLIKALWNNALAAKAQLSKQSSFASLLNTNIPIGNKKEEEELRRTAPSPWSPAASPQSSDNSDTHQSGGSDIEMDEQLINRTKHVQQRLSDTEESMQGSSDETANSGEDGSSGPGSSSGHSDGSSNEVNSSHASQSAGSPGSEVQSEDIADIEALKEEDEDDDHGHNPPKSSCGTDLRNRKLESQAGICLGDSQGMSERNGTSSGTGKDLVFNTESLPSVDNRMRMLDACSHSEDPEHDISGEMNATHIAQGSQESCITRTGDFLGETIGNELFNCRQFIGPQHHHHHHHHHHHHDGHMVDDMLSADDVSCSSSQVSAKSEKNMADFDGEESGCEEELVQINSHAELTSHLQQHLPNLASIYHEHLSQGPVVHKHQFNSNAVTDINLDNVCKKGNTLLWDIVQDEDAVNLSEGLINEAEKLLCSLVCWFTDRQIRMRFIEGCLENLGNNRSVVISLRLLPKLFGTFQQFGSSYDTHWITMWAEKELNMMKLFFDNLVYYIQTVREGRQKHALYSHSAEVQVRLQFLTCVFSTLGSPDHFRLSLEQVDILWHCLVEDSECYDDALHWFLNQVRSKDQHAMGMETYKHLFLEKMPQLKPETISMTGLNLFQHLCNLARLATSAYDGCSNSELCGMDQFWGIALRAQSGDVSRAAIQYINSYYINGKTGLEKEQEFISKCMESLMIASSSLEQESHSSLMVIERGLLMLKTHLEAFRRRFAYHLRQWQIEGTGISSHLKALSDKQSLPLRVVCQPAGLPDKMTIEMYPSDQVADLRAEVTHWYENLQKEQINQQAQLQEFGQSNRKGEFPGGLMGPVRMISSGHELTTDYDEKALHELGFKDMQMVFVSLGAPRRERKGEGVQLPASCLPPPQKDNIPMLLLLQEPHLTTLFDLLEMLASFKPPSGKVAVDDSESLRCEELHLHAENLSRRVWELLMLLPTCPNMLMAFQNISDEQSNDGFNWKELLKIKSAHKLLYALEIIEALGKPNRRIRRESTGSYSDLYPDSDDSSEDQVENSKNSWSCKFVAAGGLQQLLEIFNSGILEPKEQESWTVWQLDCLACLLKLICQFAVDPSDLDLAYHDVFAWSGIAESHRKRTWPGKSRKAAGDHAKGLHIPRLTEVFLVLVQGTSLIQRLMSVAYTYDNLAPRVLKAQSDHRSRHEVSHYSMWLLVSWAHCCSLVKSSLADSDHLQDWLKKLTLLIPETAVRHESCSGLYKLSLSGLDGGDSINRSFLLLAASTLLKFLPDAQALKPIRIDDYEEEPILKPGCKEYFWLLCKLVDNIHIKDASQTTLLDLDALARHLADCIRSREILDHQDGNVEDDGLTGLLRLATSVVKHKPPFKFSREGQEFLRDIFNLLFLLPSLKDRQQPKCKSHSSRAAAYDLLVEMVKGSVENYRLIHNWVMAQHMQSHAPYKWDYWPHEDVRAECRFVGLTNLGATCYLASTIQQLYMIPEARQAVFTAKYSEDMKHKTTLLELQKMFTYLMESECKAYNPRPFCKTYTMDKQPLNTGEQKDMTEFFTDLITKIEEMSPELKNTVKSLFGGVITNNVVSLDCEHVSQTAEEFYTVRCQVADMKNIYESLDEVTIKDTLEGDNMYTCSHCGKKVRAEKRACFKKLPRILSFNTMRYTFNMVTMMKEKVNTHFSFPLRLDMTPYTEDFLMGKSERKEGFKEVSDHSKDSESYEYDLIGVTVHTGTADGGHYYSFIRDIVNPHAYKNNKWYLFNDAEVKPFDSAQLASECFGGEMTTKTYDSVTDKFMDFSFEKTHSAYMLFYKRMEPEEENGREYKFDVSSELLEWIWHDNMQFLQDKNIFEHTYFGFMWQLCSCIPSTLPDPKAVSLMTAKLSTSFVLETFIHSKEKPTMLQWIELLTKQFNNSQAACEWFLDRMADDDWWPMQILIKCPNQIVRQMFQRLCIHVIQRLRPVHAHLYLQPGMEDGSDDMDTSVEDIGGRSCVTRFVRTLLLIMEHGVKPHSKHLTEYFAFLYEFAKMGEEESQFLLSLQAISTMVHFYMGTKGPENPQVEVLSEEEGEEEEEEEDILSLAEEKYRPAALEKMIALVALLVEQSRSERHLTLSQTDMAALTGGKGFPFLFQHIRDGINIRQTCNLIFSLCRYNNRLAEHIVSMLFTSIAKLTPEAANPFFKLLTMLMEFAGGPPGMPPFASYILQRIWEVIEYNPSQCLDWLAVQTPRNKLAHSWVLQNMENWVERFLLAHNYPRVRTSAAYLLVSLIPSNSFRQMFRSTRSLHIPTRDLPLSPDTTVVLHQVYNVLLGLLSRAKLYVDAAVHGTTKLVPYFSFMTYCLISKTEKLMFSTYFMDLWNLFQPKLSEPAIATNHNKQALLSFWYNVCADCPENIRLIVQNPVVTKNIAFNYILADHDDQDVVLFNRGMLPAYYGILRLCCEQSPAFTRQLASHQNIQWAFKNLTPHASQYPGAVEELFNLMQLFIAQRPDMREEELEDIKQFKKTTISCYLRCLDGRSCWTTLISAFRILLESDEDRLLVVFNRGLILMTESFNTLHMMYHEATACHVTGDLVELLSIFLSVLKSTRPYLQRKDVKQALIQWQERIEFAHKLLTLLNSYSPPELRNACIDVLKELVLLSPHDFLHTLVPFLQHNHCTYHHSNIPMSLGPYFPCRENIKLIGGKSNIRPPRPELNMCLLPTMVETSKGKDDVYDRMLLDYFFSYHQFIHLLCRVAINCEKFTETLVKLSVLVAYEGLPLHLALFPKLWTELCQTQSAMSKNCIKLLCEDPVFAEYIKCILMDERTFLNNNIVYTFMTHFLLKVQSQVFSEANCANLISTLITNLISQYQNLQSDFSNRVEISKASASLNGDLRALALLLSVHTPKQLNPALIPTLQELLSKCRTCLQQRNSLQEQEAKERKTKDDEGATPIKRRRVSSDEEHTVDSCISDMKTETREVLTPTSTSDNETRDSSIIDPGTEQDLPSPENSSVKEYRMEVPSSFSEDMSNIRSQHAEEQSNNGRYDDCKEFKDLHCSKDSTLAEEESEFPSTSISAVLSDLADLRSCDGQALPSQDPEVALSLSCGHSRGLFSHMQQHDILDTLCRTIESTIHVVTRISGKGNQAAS

CC1CN(c2ccc(NC(=O)CCl)cc2)CC(C)O1 (stereo not given)
inactive: [1] -0.087 | [2] -0.162 | [3] 0.0369 | [4] 0.216 | [5] -0.104
